Results: PubChem BioAssay
Several values for one entry are separate records, joined by “and”; a condition that tells them apart may be missing. Identical values can stand only once. Activity calls are given as the source filed them. Unless noted, no rule for the calls is given here.

Columns and labels:
[1] = blockers of cellular phospholipid synthesis – cell-based, LOPAC library, screen 4, primary screen (AID 1347384); conditions: animal cells, phospholipid biosynthesis inhibition screen; at 10 µM
[2] = chitosan synthesis blockers in C. neoformans – flow cytometry, Cibacron Brilliant Red staining (AID 1347148); conditions: Cryptococcus neoformans chitosan, stronger effect = lower value; at 10 µM unless noted;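 also: compound exposure lasted three days at 37 degrees C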
[3] = liver-stage malaria parasite load reduction – cell-based, known kinase inhibitor set, luminescence, hepatoma host viability (AID 624392); conditions: Plasmodium liver stage in hepatoma cells, luciferase luminescence, concentration not given here; liver cell % of control: measured here: host liver cell viability; parasite % of control: stronger effect = lower value;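 also: infected cells incubated roughly two days before readout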
[4] = compounds altering circadian rhythm period length – cell-based, LOPAC library, luminescence reporter (AID 2774); conditions: circadian reporter cells, at 7 µM, actives lie on both sides;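 also: values are relative to mean of DMSO wells on each plate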
[5] = tested on: Hepatitis C virus NS3 helicase; assay: blockers of NS3h binding to ssDNA – biochemical, fluorescence polarization, LOPAC1280 library, primary screen (AID 687035; in the data active = inhibition above about 37%); conditions: Purified HCV NS3 helicase, Cy5-dT15 ssDNA binding fluorescence polarization; stronger effect = higher value; concentration not given here
[6] = compounds altering Cy5-DNA-NS3h complex signal – biochemical, LOPAC1280, artefact control for HCV NS3 helicase inhibitor project (AID 687037); conditions: Cy5-DNA-NS3h complex fluorescence interference counterscreen
[7] = UWB1.289_BRCA1 ovarian cancer growth, cell-based, BGB or cisplatin combinations (AID 1671459; in the data active = inhibition above about 80%); conditions: UWB1.289 BRCA1 ovarian carcinoma, drug combinations, stronger effect = higher value
[8] = drug combination toxicity in non-malignant astrocytes – cell-based, BGB or cisplatin IC20 combos, cytotoxicity control for chromothriptic childhood tumor combination screen (AID 1671460; in the data active = inhibition above about 80%;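 also: cells exposed to compounds for 96 hours before viability readout; 0% = vehicle and 100% = killing control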); conditions: Human astrocytes, viability inhibition, drug combinations, at 0.5 µM, stronger effect = higher value
[9] = BGB combination, concentration series, at 5 µM
[10] = cisplatin combination, concentration series, at 5 µM
[11] = measured here: combo with BGB IC20
[12] = measured here: combo with cisplatin IC20

With c1cnc2cc3c(cc2n1)C1CNCC3C1 the outcome [1] was “inactive”.
For N=C(N)c1ccc2cc(OC(=O)c3ccc(N=C(N)N)cc3)ccc2c1, the fold fluorescence [2] was 12.2 [at 143.9 µM] (inactive).
In the case of Cc1ccc(Nc2nccc(N(C)c3ccc4c(C)n(C)nc4c3)n2)cc1S(N)(=O)=O, the liver cell % of control [3] is reported as 87.8% and 92.8% and 108% and the parasite % of control [3] is reported as 30.2% (inactive) and 10.9% (inactive) and 16.3% (inactive).
For CCCCN(CCCC)CC(O)c1cc(Cl)cc2c1-c1ccc(Cl)cc1/C2=C/c1ccc(Cl)cc1 (configuration not stated), the outcome [1] was “inactive”.
With N[C@@H](Cc1c[nH]c2ccc(O)cc12)C(=O)O the period change [4] was -0.25 h (inactive), the inhibition [5] was -3% (inactive) and the fluorescence ratio (interference) [6] was 1 (inactive). The outcome [1] was “inactive”.
For C=CC(=O)Nc1cc2c(Nc3ccc(F)c(Cl)c3)ncnc2cc1OCCCN1CCOCC1, the liver cell % of control [3] was 85.5% and 77.3% and 90.4% and the parasite % of control [3] was 36.7% (inactive) and 39.4% (inactive) and 33.2% (inactive).
With NCCCC(N)(C(=O)O)C(F)F (configuration not stated) the period change [4] was -0.04 h (inactive), the inhibition [5] was -3% (inactive) and the fluorescence ratio (interference) [6] was 1 (inactive). The outcome [1] was “inactive”.
In the case of CC(C)(C)C(=O)Oc1ccc(S(=O)(=O)Nc2ccccc2C(=O)NCC(=O)O)cc1, the inhibition [5] is reported as -5% (inactive), the fluorescence ratio (interference) [6] is reported as 0.9 (inactive) and the outcome [1] is reported as “inactive”.
In the case of CC1=C(C)C(=O)C(CCCCC#CCCCC#CCO)=C(C)C1=O, the period change [4] is reported as -0.105 h (inactive), the inhibition [5] is reported as -2% (inactive) and the fluorescence ratio (interference) [6] is reported as 1 (inactive). The fold fluorescence [2] was 9.55 [at 153.2 µM] (inactive) and the outcome [1] was “inactive”.
For C#Cc1cccc(Nc2ncnc3cc(OCCOC)c(OCCOC)cc23)c1, the liver cell % of control [3] was 94.7% and 95% and 97.1% and the parasite % of control [3] was 281% (inactive) and 87% (inactive) and 63.1% (inactive).
In the case of O=c1[nH]c(=O)n([C@H]2C[C@H](O)[C@@H](CO)O2)cc1C(F)(F)F, the inhibition [7, 9] is reported as 3.66%, the inhibition ([7]; at 0.5 µM) is reported as -12.4% (inactive) and the inhibition [7, 10] is reported as 9.54%. The inhibition [8] was -1.16% (inactive), the inhibition [8, 11] was 5.49% and the inhibition [8, 12] was -19.9%.
In the case of CCOC(=O)Nc1ccc(NCc2ccc(F)cc2)nc1N, the period change [4] is reported as -0.33 h (inactive), the inhibition [5] is reported as -3% (inactive) and the fluorescence ratio (interference) [6] is reported as 1 (inactive). The outcome [1] was “inactive”, the inhibition [7, 9] was -6.96% and the inhibition ([7]; at 0.5 µM) was -1.39% (inactive). The inhibition [7, 10] was 8.03%, the inhibition [8] was 3.76% (inactive) and the inhibition [8, 11] was 6.16%. The inhibition [8, 12] was 13.9%.
With C[C@]12CC[C@@H]3c4ccc(O)cc4C[C@@H](CCCCCCCCCS(=O)CCCC(F)(F)C(F)(F)F)[C@H]3[C@@H]1CC[C@@H]2O (some centres not stated) the inhibition [5] was 0% (inactive), the fluorescence ratio (interference) [6] was 0.9 (inactive) and the outcome [1] was “inactive”.
For CCCCCCCCCCCCCCC[C@H](O)[C@@H](N)CO, the fold fluorescence [2] was 7.01 (inactive).
In the case of O=c1[nH]c(=O)n([C@H]2C[C@H](O)[C@@H](CO)O2)cc1Br, the inhibition [7, 9] is reported as 35.6%, the inhibition ([7]; at 0.5 µM) is reported as 9.43% (inactive) and the inhibition [7, 10] is reported as 29%. The inhibition [8] was 11% (inactive), the inhibition [8, 11] was 6.3% and the inhibition [8, 12] was 12.5%.
In the case of O=c1[nH]c2ccccc2n1CCCN1CCN(C(c2ccccc2)c2ccccc2)CC1, the period change [4] is reported as 0.15 h (inactive).
